Assay results as given in ChEMBL document CHEMBL1157539, “Thousands of chemical starting points for antimalarial lead identification” (Nature, 2010).

The molecules below were run on Plasmodium falciparum (assay: GSK_TCMDC: Inhibition of Plasmodium falciparum 3D7 in whole red blood cells, using parasite LDH activity as an index of growth. Test compounds present at 2uM).
Type: functional

Compared with O=C(Nc1ccc(F)cc1)NC1CCN(c2ccnc3ccccc23)C1.O=C(O)C(F)(F)F (stereo not drawn), O=C(Nc1ccc(Cn2ncc(N3CCCNCC3)c(Cl)c2=O)cc1)Nc1cccc(Oc2ccccc2)c1.O=C(O)C(F)(F)F is lower in Inhibition: 92% for the first, 81% for the second.

Compared with CC(C)(C)COc1ccc2c(N)n[nH]c2c1.Cl, CC(=O)c1ccc(Nc2c(C(N)=O)cnc3cc(-c4c(C)noc4C)ccc23)cc1 is higher in Inhibition: 90% for the first, 99% for the second.

Going from CCN(CC)CCCNc1ncc2c(-c3ccc(NC(=O)Nc4cc(C(F)(F)F)ccc4F)cc3)nn(C)c2n1.O=C(O)C(F)(F)F to COc1ccc(NCc2cccc(-c3cccc(CNCCc4ccccc4)c3)c2)cc1.O=C(O)C(F)(F)F, the Inhibition falls from 99% to 96%.

Going from CC(C)C1c2ccc(O)cc2CC2C(=O)N(C3CCCCC3)C(=O)N21 (stereo not drawn) to Cl.O=C(Nc1ccc(Cl)c(Cl)c1)N1CCc2ccc(OCCCN3CCCCC3)cc2CC1, the Inhibition falls from 95% to 92%.

Compared with O=c1cc(NCCCNCc2cc(Cl)cc(Cl)c2OCc2ccccc2)[nH]c2ccccc12, CCOc1c(CCNCCCCNCCc2ccc3ccccc3c2OCC)ccc2ccccc12.CS(=O)(=O)O is higher in Inhibition: 91% for the first, 94% for the second.

First: NS(=O)(=O)c1cccc(N/C=C2\C(=O)Nc3ccc(S(=O)(=O)Cc4c(Cl)cccc4Cl)cc32)c1
Second: Cc1cccc2nc(-c3cccc(-c4ccc(NC(=O)c5cnccc5C(F)(F)F)cc4)c3)[nH]c12
The Inhibition of the first is lower: 92% for the first, 100% for the second.

For O=C(NC1CCN(Cc2ccccc2)CC1)c1cc(C(=O)NC2CCN(Cc3ccccc3)CC2)cc(C(=O)NC2CCN(Cc3ccccc3)CC2)c1, the Inhibition was 100%.
